Data on seven compounds can be found in ChEMBL document CHEMBL2218924, “A broad activity screen in support of a chemogenomic map for kinase signalling research and drug discovery” (Biochem J, 2013).

The structures appear in SMILES notation.

For experiment [1], the target named is Insulin receptor (Homo sapiens) (UniProt P06213). The settings on record: at 10 µM.
The target is the same in experiment [2]. The settings on record: at 1 µM.
The target is the same in experiment [3]. The settings on record: at 10 µM. The source holds these as a separate data set.
Experiment [4] concerns the target Interleukin-1 receptor-associated kinase 1 (Homo sapiens) (UniProt P51617). Particulars: at 1 µM.
The target is the same in experiment [5]. Particulars: at 10 µM.
Experiment [6] deals with T1, Interleukin-1 receptor-associated kinase 4 (Homo sapiens) (UniProt Q9NWZ3).
T1 sequence (whole entry): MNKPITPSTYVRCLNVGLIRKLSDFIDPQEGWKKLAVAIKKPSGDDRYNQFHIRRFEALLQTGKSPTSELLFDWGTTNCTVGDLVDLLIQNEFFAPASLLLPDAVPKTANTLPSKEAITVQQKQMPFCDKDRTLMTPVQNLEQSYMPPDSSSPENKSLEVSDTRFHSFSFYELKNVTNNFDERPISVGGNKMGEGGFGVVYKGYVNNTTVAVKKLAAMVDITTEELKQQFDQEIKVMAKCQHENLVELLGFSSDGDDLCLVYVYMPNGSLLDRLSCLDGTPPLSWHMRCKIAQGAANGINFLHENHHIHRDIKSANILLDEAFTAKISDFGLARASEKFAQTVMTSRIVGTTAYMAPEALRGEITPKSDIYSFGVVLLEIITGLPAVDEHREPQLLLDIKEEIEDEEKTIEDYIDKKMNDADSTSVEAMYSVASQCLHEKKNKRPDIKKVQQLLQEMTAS
The settings on record: at 1 µM.

Experiment [7] has as its target T1, Interleukin-1 receptor-associated kinase 4 (Homo sapiens). The settings on record: at 10 µM.
In experiment [8] the target is Insulin receptor-related protein (Homo sapiens) (UniProt P14616). The settings on record: at 1 µM.
Chain of Insulin receptor-related protein (Homo sapiens) (P14616 27-742 limits assumed): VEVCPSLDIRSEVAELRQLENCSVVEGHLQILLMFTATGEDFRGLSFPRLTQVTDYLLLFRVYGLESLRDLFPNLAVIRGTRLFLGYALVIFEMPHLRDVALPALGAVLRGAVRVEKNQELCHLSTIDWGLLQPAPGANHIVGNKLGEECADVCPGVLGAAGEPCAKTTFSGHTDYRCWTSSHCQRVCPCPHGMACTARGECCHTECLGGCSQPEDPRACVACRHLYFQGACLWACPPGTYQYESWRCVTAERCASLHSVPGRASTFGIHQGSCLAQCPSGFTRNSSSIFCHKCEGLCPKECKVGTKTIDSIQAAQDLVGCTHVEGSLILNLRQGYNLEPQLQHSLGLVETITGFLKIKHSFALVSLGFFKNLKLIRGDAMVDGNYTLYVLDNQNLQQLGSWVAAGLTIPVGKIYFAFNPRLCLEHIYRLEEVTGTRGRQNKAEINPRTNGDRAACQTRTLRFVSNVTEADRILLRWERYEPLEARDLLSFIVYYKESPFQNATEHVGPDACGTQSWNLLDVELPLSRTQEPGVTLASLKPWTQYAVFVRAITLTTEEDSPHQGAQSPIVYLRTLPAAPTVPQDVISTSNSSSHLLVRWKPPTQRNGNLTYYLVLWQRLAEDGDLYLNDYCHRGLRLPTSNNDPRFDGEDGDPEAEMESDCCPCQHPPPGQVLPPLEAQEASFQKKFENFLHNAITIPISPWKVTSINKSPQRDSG
Chain of Insulin receptor-related protein (Homo sapiens) (P14616 747-1297 limits assumed): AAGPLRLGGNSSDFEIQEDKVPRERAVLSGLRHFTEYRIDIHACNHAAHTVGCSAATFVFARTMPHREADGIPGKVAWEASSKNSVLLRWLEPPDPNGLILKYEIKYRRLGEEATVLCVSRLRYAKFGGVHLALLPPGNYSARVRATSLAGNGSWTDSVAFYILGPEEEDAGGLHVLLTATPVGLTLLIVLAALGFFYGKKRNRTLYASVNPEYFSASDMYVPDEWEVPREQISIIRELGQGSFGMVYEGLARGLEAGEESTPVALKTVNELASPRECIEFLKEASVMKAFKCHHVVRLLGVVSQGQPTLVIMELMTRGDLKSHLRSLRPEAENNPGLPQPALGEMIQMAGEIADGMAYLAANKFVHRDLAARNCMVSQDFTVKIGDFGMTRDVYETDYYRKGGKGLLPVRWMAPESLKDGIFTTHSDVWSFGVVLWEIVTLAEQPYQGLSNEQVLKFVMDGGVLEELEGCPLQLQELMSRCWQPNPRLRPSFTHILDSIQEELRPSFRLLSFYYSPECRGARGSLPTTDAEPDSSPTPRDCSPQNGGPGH
Experiment [9] shares this target. The settings on record: at 10 µM.
Experiment [10] addresses T2, Tyrosine-protein kinase ITK/TSK (Homo sapiens) (UniProt Q08881).
T2 sequence (whole entry): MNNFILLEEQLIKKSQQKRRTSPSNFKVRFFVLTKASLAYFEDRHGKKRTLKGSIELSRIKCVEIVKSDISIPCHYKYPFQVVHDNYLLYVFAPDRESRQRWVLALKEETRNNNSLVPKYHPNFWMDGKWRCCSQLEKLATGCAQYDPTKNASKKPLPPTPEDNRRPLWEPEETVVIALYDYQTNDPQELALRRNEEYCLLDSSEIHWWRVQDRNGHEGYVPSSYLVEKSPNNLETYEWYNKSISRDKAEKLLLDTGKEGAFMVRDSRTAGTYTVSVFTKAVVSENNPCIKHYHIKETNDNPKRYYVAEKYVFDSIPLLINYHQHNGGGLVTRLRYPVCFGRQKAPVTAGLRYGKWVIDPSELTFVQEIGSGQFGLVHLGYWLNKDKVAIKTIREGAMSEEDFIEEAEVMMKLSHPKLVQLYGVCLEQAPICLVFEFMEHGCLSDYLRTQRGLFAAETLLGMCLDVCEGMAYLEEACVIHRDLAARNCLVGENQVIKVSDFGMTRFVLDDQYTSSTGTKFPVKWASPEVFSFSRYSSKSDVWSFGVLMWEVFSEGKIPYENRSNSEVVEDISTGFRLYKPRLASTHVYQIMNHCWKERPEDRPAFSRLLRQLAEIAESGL
Particulars: at 1 µM.

The target in experiment [11] is T2, Tyrosine-protein kinase ITK/TSK (Homo sapiens). The settings on record: at 10 µM.
In experiment [12] the target is Tyrosine-protein kinase JAK2 (Homo sapiens) (UniProt O60674). Particulars: at 1 µM.
Chain of Tyrosine-protein kinase JAK2 (Homo sapiens) (O60674 whole entry): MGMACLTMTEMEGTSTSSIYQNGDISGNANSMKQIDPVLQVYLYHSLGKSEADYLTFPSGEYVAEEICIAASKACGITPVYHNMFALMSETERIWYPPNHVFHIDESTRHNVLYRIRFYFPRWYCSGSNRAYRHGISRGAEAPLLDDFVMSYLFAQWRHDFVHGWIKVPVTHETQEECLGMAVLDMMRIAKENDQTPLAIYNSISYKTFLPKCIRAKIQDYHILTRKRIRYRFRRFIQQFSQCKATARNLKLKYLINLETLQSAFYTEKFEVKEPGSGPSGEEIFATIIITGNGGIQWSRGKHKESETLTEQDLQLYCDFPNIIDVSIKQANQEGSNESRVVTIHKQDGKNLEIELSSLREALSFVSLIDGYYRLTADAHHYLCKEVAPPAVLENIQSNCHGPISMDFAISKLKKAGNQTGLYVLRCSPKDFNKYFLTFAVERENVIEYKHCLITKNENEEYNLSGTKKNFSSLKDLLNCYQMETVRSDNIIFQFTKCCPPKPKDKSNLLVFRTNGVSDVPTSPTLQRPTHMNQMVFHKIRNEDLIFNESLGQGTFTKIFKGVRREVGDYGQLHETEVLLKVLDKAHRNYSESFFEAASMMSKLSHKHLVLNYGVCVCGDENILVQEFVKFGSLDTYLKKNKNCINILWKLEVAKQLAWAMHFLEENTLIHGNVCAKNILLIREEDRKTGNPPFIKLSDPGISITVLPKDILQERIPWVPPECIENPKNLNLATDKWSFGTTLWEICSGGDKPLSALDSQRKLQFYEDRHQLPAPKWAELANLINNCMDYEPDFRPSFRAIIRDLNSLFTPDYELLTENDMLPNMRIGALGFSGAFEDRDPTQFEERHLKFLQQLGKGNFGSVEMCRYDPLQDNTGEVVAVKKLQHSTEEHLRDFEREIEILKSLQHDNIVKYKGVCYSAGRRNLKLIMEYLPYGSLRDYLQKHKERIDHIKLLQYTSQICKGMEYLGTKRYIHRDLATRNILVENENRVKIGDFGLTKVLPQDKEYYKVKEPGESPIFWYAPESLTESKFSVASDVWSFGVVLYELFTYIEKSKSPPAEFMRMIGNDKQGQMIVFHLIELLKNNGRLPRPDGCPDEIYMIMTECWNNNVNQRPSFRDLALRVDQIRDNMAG
Experiment [13] shares this target. Particulars: at 10 µM.
Experiment [14] addresses T3, Tyrosine-protein kinase JAK3 (Homo sapiens) (UniProt P52333).
T3 sequence (whole entry): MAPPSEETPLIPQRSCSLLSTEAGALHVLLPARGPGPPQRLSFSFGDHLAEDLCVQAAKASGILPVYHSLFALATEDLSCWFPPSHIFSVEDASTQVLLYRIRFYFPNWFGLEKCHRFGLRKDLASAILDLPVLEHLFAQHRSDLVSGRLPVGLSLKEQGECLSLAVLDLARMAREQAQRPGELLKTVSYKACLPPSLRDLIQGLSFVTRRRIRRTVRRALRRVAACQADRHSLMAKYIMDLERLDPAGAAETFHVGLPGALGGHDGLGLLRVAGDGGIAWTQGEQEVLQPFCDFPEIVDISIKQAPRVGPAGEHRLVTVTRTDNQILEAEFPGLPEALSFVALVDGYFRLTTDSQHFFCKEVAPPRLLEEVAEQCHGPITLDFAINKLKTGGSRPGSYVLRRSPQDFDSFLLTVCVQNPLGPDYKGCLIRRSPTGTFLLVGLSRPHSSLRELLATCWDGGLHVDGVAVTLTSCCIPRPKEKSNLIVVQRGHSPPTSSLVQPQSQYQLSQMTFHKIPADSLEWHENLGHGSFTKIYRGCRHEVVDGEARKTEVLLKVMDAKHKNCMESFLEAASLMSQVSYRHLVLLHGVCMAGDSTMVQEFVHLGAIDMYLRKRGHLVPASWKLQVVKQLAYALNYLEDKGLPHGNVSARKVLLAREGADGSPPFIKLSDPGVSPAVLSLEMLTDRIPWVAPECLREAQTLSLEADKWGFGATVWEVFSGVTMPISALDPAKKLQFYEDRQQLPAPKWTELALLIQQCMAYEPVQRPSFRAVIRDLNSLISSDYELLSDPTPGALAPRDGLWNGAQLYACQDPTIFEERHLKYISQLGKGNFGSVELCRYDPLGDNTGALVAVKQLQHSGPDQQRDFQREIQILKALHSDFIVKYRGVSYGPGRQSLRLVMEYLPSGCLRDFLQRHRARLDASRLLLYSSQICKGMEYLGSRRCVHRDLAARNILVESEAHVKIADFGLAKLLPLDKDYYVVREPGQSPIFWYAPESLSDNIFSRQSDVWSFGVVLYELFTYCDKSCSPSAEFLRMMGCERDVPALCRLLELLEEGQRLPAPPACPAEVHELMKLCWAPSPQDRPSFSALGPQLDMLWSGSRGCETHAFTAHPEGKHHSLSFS
Particulars: at 1 µM.

The target of experiment [15] is T3, Tyrosine-protein kinase JAK3 (Homo sapiens). Particulars: at 10 µM.
In experiment [16] the target is Mitogen-activated protein kinase 8 (Homo sapiens) (UniProt P45983). The settings on record: at 1 µM.
Chain of Mitogen-activated protein kinase 8 (Homo sapiens) (P45983 whole entry): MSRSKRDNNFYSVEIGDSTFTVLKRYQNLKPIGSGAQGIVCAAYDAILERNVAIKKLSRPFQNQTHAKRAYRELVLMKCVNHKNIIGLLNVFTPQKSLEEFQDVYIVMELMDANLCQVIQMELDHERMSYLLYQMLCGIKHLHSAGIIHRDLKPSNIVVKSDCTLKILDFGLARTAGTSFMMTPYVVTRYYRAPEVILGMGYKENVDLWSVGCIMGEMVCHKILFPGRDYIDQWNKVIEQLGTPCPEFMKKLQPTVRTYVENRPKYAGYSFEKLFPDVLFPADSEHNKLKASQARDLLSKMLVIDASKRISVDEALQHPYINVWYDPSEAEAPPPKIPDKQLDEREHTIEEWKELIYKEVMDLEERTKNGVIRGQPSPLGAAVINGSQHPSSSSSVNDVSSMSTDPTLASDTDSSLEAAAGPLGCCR
Experiment [17] has the same target. The settings on record: at 10 µM.
For experiment [18], the target named is Mitogen-activated protein kinase 9 (Homo sapiens) (UniProt P45984). The settings on record: at 1 µM.
Chain of Mitogen-activated protein kinase 9 (Homo sapiens) (P45984 whole entry, looked up): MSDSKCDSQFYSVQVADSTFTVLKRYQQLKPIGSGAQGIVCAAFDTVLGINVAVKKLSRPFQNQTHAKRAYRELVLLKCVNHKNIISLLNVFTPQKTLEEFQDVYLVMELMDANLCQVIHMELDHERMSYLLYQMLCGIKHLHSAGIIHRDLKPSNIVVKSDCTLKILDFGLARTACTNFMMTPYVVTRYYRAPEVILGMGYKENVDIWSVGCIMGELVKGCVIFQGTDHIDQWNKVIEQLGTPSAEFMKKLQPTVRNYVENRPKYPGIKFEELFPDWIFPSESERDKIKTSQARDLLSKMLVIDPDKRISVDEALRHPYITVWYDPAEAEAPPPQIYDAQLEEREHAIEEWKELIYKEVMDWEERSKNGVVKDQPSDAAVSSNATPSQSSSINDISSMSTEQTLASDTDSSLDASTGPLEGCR
For experiment [19] the target is unchanged. Particulars: at 10 µM.
Experiment [20] has as its target Mitogen-activated protein kinase 10 (Homo sapiens) (UniProt P53779). The settings on record: at 1 µM.

Chain of Interleukin-1 receptor-associated kinase 1 (Homo sapiens) (P51617 whole entry, looked up): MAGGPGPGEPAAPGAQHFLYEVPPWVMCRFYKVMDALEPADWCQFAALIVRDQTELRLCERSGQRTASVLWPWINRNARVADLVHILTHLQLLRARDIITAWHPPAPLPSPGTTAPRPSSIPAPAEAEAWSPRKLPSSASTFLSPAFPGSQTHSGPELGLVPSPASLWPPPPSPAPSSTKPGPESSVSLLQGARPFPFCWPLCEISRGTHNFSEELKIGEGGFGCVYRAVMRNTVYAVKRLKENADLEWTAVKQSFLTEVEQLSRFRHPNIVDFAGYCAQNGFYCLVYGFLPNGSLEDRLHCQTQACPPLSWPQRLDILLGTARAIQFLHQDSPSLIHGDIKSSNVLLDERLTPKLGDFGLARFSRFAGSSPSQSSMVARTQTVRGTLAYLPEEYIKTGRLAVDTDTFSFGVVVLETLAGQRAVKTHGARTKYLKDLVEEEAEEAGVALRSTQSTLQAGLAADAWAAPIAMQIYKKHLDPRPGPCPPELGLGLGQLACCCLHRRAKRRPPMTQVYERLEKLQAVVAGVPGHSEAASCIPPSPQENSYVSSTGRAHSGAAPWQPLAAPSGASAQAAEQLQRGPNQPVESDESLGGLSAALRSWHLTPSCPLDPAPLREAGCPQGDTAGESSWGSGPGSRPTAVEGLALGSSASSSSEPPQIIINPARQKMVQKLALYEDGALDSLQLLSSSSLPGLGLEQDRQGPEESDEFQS
Chain of Mitogen-activated protein kinase 10 (Homo sapiens) (P53779 whole entry): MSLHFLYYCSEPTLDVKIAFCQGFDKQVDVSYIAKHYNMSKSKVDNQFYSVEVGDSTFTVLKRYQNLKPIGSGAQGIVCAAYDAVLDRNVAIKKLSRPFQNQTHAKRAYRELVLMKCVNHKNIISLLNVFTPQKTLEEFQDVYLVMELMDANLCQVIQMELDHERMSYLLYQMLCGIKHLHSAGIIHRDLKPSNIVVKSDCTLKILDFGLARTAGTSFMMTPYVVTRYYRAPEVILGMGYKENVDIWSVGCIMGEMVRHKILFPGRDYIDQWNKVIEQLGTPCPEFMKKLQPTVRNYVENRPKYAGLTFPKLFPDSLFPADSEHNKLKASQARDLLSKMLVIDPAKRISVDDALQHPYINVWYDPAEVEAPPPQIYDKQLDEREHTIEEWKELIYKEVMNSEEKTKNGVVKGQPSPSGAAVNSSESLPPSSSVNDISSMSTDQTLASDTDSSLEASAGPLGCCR

For the compound `Cc1ccc(S(=O)(=O)/C=C/C#N)cc1`, the residual activity in experiment [1] turned out to be 91%; in experiment [2], 99%; in experiment [3] it was 95%; in experiment [4], 102%; in experiment [5], 109%; in experiment [6], 97%. Moreover, the residual activity worked out at 92% in experiment [7]; 119% in experiment [8]; 106% in experiment [9]; 103% in experiment [10]; 102% in experiment [11]; 99% in experiment [12]. The residual activity in experiment [13] was determined as 103%; in [14], 109%; in experiment [15] it was 105%; in experiment [16], 115%; in experiment [17], 96%; in experiment [18] it was 107%. For the same compound, the residual activity is 112% in experiment [19] and 74% in [20].
Regarding `O=c1cc(-c2cccc3c2Sc2ccccc2S3)oc(N2CCOCC2)c1`, the residual activity in experiment [1] stood at 136%; in experiment [2], 98%; in [3], 99%; in [4] it was 102%; in experiment [6], 100%; in [7] it was 98%. Moreover, the residual activity in [8] worked out at 119%; in experiment [9], 96%; in [10], 105%; in [11], 99%; in experiment [12], 98%; in experiment [13], 111%. Also, the residual activity in [14] turned out to be 114%; in [15], 113%; in experiment [16], 108%; in [17] it was 97%; in [18], 103%; in [19] it was 100%. In [20], the residual activity was 91%.
With `Cc1cc2ncc(-c3ccccc3)nc2cc1C`, the residual activity was found to be 99% in experiment [4]; 94% in experiment [5]; 124% in experiment [8]; 71% in experiment [9]; 93% in experiment [10]; 101% in [12]. Further, the residual activity in experiment [14] came to 98%; in [15], 81%; in [17], 99%; in [18], 108%; in experiment [19], 97%; in [20] it was 108%.
As to `Cc1cc(Nc2nc(-c3ccccc3)nc3ccccc23)n[nH]1`, the residual activity in experiment [1] came to 5%; in [2], 36%; in [3], 7%; in experiment [4], 69%; in experiment [5], 23%; in experiment [6], 45%. Besides, the residual activity in experiment [7] was determined as 12%; in experiment [8], 8%; in experiment [9], 1%; in [10], 5%; in experiment [11], 0%; in [12] it was 14%. Also, the residual activity in experiment [13] worked out at 1%; in experiment [14], 41%; in experiment [15] it was 5%; in [16], 94%; in experiment [17], 71%; in experiment [19] it was 66%. Further, the residual activity in experiment [20] stood at 51%.
For `COc1cc2ncnc(Nc3ccc(O)c(Br)c3)c2cc1OC`, the residual activity came out at 76% in experiment [1]; 95% in experiment [2]; 91% in [3]; 40% in experiment [4]; 10% in experiment [5]; 44% in [6]. Also, the residual activity was determined as 17% in experiment [7]; 102% in [8]; 75% in [9]; 89% in experiment [10]; 71% in experiment [11]; 102% in experiment [12]. Besides, the residual activity in experiment [13] came out at 55%; in experiment [14] it was 93%; in [15], 57%; in experiment [16], 96%; in experiment [17], 54%; in experiment [18] it was 99%. The residual activity was 78% in [19] and 51% in [20].
Regarding `COc1cc2ncnc(Nc3ccc(Oc4ccccc4)cc3)c2cc1OC`, the residual activity in experiment [1] is 98%; in experiment [2], 93%; in [3] it was 91%; in [4], 87%; in [5], 79%; in experiment [6] it was 98%. The residual activity in experiment [7] was 79%; in [8], 82%; in [9] it was 81%; in [10] it was 86%; in experiment [12] it was 118%; in experiment [13] it was 148%. Moreover, the residual activity in experiment [14] turned out to be 93%; in experiment [15] it was 113%; in experiment [16], 106%; in experiment [17], 110%; in [18], 121%; in experiment [19] it was 98%. In experiment [20], the residual activity is 83%.
For the compound `C[C@@H](N)[C@H]1CC[C@H](C(=O)Nc2ccncc2)CC1`, the residual activity in [1] came to 109%; in [2] it was 104%; in experiment [3] it was 97%; in experiment [4], 100%; in experiment [5] it was 98%; in experiment [6] it was 101%. The residual activity worked out at 95% in experiment [7]; 103% in experiment [8]; 101% in experiment [9]; 106% in experiment [10]; 104% in experiment [11]; 95% in experiment [12]. For the same compound, the residual activity in experiment [13] amounted to 100%; in [14], 107%; in experiment [15], 122%; in [16] it was 98%; in [17] it was 110%; in [18] it was 111%. For the same compound, the values for the residual activity in experiment [19] and in experiment [20] were 105% and 83%, respectively.
